Screening data deposited in PubChem by several laboratories.
In the library only some 4.3% were active in any assay of this set; here they are far more common.
dFosB act-1 = mouse delta FosB homodimer activation. P13346. purified delta FosB, TAMRA-CDK5 oligo fluorescence polarization; percent of positive-control signal above neutral wells. activation, % at 25 µM. 0.99% of 340,000 active;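 active = mean activation above about 17%, with every replicate also reaching it, limit read from the data, passing the limit was not always enough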
Target sequence (P13346 whole entry, looked up): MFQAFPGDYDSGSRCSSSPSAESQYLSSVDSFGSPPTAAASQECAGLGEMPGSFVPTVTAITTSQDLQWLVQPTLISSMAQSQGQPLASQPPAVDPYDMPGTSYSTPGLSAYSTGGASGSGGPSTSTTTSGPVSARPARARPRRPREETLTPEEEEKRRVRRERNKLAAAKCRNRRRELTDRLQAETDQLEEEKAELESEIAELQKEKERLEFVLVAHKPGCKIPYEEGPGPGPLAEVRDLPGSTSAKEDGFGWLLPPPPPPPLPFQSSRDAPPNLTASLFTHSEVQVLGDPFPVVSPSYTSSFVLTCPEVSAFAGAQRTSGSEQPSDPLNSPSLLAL
NALP1 yeast inh = blocks the NALP1 inflammasome reconstituted in yeast | 0.61% of 280,000 active | inhibition, % at 10 µM | AID 2071 | S. cerevisiae NALP1/ASC/caspase-1 growth, X-gal OD620, 72 h; in the data active = inhibition mostly above about 24%, no sharp cut-off; inactive = mostly below about 32%
UBC13 polyUb = human UBC13 polyubiquitination inhibition; inhibition, % at 20 µM; UBC13 polyubiquitin chain formation, TR-FRET; P61088; 0.47% of 330,000 active; in the data active = inhibition above about 45%, passing the limit was not always enough
Target sequence (P61088 whole entry, looked up): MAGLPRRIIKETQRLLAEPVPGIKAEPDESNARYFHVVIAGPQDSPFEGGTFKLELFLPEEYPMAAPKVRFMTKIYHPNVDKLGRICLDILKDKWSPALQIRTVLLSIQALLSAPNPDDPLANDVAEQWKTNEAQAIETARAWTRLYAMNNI
GRIN3A LBD mod = modulates the human NR3A ligand-binding domain. NR3A LBD differential scanning fluorimetry, Tm shift; 0% = protein alone, 100% = glycine-bound protein. Tm shift relative to glycine control, % at 25 µM. 2.5% of 340,000 active;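 active = melting temperature shift of at least 10% of the positive control shift, at one fixed dose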
Yeast superoxide = lowers age-related superoxide in aged yeast cells. S. cerevisiae aged cells, superoxide DHE fluorescence; active compounds read low. 0.18% of 330,000 active. superoxide response (% of plate mean), % at 10 µM;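 active = superoxide response under a set limit, about three screen SD below normal, cut at about 65% in these data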;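 also: yeast aged for seven days with compound at 30 °C before DHE staining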
dFosB act-2 = enhances mouse delta FosB homodimer binding to DNA. shares compounds with dFosB act-1. purified delta FosB, TAMRA-CDK5 oligo fluorescence polarization; normalised: neutral wells 0, positive control 100. activation, % at 24.9 µM. 2,400 tested, under 10 active;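 active = highest replicate activation at or above 34% and every replicate reaching that threshold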;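 also: higher polarization means more probe DNA bound by delta FosB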
Each line names hits and unclear results; the compound was inactive in the other large screens (follow-up assays come after a bar, where shown).

COc1ccc(N2CCN(C(=O)COC(=O)c3ccc(C)o3)CC2)cc1	none (no result: NALP1 yeast inh)
COc1ccc(/C=N/NC(=O)c2ccc(Cl)cc2)cc1Cn1cc(Cl)cn1	dFosB act-1 40 | dFosB act-2 inactive
Cc1ccc(-c2nnc(SCC(=O)Nc3sc(C)c(C)c3C#N)n2C)cc1	dFosB act-1 100 | dFosB act-2 inactive
CSCCC(NC(=O)/C(=C/c1ccco1)NC(=O)c1ccco1)C(=O)O (configuration not stated)	none (no result: dFosB act-1, NALP1 yeast inh)
CCOC(=O)c1sc(NC(=O)CSc2nc3c(cc2C#N)CCCCCC3)c(C#N)c1C	dFosB act-1 19 | dFosB act-2 inactive
COc1ccc(NC(=S)N2CCC(c3nc4ccccc4o3)CC2)c(OC)c1	none
O=C(CCCCn1c(=O)c2ccccc2n(CC(=O)Nc2cccc(F)c2)c1=O)NCc1ccco1	dFosB act-1 24 | dFosB act-2 inactive
CC(C)(C)OC(=O)NCCC(=O)N/N=C/c1cccc2cccnc12	none (no result: NALP1 yeast inh)
Cc1sc(NC(=O)CSc2nnc(COc3ccc(Cl)cc3)n2C)c(C#N)c1C	dFosB act-1 22 | dFosB act-2 inactive
CN(CC(=O)Nc1cccc(F)c1)C(=O)c1cc([N+](=O)[O-])ccc1N1CCCCC1	none (no result: NALP1 yeast inh)
O=C(Nc1nc2c(s1)CN(Cc1ccccc1)CC2)c1cccc(S(=O)(=O)N2CCc3ccccc32)c1	dFosB act-1 73.8 | dFosB act-2 inactive
CCCn1c(=S)[nH]c2cc(C(=O)N3CCc4ccccc43)ccc2c1=O	dFosB act-1 50 | dFosB act-2 inactive
CS(=O)(=O)Nc1cccc(C2=NN(C(=O)CCCC(=O)O)C(c3cccs3)C2)c1 (configuration not stated)	none
Cc1c(-c2nc(N)nc(Nc3ccccc3)n2)oc2ccccc12	dFosB act-1 52 | dFosB act-2 inactive
COc1cc(OC)c(/C=N/NC(=O)c2ccc(NC(C)=O)cc2)cc1Br	dFosB act-1 28 (no result: Yeast superoxide) | dFosB act-2 inactive
Cc1nc(SCC(=O)Nc2cccnc2Cl)nc(C)c1C	none
O=C(COc1ncnc2ccccc12)Nc1cc([N+](=O)[O-])ccc1Cl	dFosB act-1 21 | dFosB act-2 inactive
Cc1nn2c(COc3ccc(NC(=O)c4ccccc4Cl)cc3)nnc2c2ccccc12	dFosB act-1 25.5 | dFosB act-2 inactive
CCc1c(C)c(C#N)c2nc3ccccc3n2c1NCCN(C)C	dFosB act-1 20.9, NALP1 yeast inh 32.2 | dFosB act-2 inactive
CCC(=O)Nc1ccc(C(=O)COC(=O)c2sc(C)nc2C)cc1	none (no result: NALP1 yeast inh, Yeast superoxide)
COc1cc2sc(NC(=O)c3ccco3)nc2cc1Cl	none
CC(C)NC(=O)CC(=O)N/N=C/c1c(F)cccc1Cl	none
CCCN1C(=O)c2[nH]nc(-c3cc(Cl)c(C)cc3O)c2C1c1ccc(O)c(OC)c1 (configuration not stated)	none
COc1ccc(/C=N/NC(=O)c2ccco2)cc1COc1ccc(F)cc1	dFosB act-1 75 | dFosB act-2 inactive
CSCCC(NC(=O)c1ccco1)C(=O)N(C)CC(=O)Nc1c(Cl)cccc1Cl (configuration not stated)	none (no result: NALP1 yeast inh)
Cc1cc(Br)ccc1SCC(=O)OC/C(O)=C(\C#N)c1nc2ccccc2[nH]1	dFosB act-1 52 (no result: NALP1 yeast inh) | dFosB act-2 inactive
O=C(CCCC(=O)Nc1ccccc1Br)N/N=C/c1c(F)cccc1Cl	dFosB act-1 26.6 | dFosB act-2 inactive
CC(=O)c1ccc(N2CCN(C(=O)Nc3cccc(F)c3)CC2)cc1	none
Cc1ccccc1Cc1ccc(Cl)nn1	none
CCN(C(=O)COC(=O)COc1ccc2c(c1)CCC2)c1c(N)n(Cc2ccccc2)c(=O)[nH]c1=O	dFosB act-1 24.5 (no result: NALP1 yeast inh, Yeast superoxide) | dFosB act-2 inactive
Cc1nn(Cc2ccc(Cl)cc2Cl)c(C)c1NC(=O)Cn1nc([N+](=O)[O-])c(Cl)c1C	dFosB act-1 43.6 | dFosB act-2 inactive
C[C@@H]1CN=C2N(CCNC(=O)CCC3CCCCC3)[C@H](Cc3ccc(O)cc3)CN21	none
CCOc1ccc(S(=O)(=O)Nc2nc3ccccc3nc2-n2ccc(=NC(=O)c3cccs3)cc2)cc1	dFosB act-1 40 | dFosB act-2 inactive
Cc1ccc2c(c1)C1NC(=S)NC(C)(O2)C1C(=O)Nc1ccc(Cl)cc1 (configuration not stated)	dFosB act-1 39.5 | dFosB act-2 inactive
CCN1C(=O)C(CC(=O)Nc2ccc(OC)cc2)N(CCc2ccccc2)C1=S (configuration not stated)	none
N#Cc1c(N)nc(SCC(=O)NCCc2ccccc2)c(C#N)c1-c1cccs1	dFosB act-1 35.9 | dFosB act-2 inactive
CCOC(=O)C(C)/C(C)=N/NC(N)=S (configuration not stated)	none
COc1ccccc1-c1cc(C(=O)Nc2ccc(F)cc2F)no1	dFosB act-1 24.8 | dFosB act-2 inactive
CC(=O)Nc1ccc(S(=O)(=O)NC(C)(C#N)C2CC2)cc1 (configuration not stated)	none
COc1cccc(NC(=O)c2cccnn2)c1	none
CC(OC(=O)CC(C)c1ccccc1)C(=O)Nc1ccc(Cl)cn1 (configuration not stated)	none (no result: NALP1 yeast inh, Yeast superoxide)
COc1ccc(/C=N/Nc2ccc(C(=O)O)cc2)c(OC)c1OC	none
Cc1nn(Cc2ccc(Cl)cc2)c(C)c1NC(=O)Cn1nc([N+](=O)[O-])c(Cl)c1C	dFosB act-1 20.2 | dFosB act-2 inactive
COc1ccc(NC(=O)Nc2ccc(N3CCOCC3)c3nonc23)c(OC)c1	dFosB act-1 26 | dFosB act-2 inactive
O=C(Nc1nc2ccccc2s1)c1cccc(S(=O)(=O)N2CCc3ccccc32)c1	dFosB act-1 34.1 (no result: NALP1 yeast inh) | dFosB act-2 inactive
CCOc1ccc(C(=O)NCC(=O)N2CCN(c3ccccc3O)CC2)cc1	none
O=C(Nc1ccc(F)cc1)c1cc2cc(Cl)ccc2[nH]1	none
O=C(CNC(=O)c1ccc(Br)o1)NC1CCCCC1	none
COc1ccc(-c2csc(NC(=O)C3CCN(c4ncnc5sc(C)c(C)c45)CC3)n2)cc1OC	dFosB act-1 25.9 (no result: NALP1 yeast inh) | dFosB act-2 inactive
COc1ccccc1NC(=O)c1nnn(CC(=O)Nc2cc(C)cc(C)c2)c1N	dFosB act-1 33 | dFosB act-2 inactive
Cc1ccc2nc(-c3cccnc3SCC(=O)N3c4ccccc4CC3C)[nH]c2c1 (configuration not stated)	dFosB act-1 29 | dFosB act-2 inactive
COc1ccc(-c2cc3c(=O)n(CC(=O)NCCCN4CCN(Cc5ccccc5)CC4)ncn3n2)cc1	none
Cn1cc(/C=C(\C#N)C(=O)Nc2ncc(Cc3cccc(Cl)c3)s2)c2ccccc21	none (no result: dFosB act-1, GRIN3A LBD mod)
